Source: PubChem BioAssay (NCATS)
Results filed as inconclusive are left out. Activity calls are given as the source filed them. Calls come from the whole dose curve; as a rule, active = well fitted curve in the direction sought with a large enough effect; inconclusive = small, poorly fitted or top-dose-only effect, or another doubt; inactive = no such curve, though single readings can be large; an effect the other way counts as inactive or inconclusive.

Experiments:
[1] = target: ATP-dependent 6-phosphofructokinase (Trypanosoma brucei brucei) (UniProt O15648); assay: qHTS Assay to Find Inhibitors of T. brucei phosphofructokinase: hit validation (AID 492961);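 note: luminescence reports ADP formed as PFK phosphorylates fructose-6-phosphate with ATP; % is set by controls: 0 for no effect and ±100 for the full control effect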
Sequence of ATP-dependent 6-phosphofructokinase (Trypanosoma brucei brucei) (O15648 whole entry, looked up): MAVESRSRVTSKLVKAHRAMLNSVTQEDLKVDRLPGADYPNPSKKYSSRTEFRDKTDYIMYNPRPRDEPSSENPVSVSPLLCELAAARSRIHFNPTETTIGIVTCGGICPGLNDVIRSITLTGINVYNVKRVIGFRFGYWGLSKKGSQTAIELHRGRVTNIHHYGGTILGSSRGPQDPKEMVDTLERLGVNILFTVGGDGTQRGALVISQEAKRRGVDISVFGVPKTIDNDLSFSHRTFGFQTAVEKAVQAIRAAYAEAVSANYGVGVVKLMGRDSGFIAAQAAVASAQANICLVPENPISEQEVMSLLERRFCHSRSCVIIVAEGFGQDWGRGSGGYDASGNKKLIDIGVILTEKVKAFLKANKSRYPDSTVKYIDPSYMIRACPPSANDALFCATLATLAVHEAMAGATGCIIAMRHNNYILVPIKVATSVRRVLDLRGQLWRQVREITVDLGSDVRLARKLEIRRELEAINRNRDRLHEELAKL
Procedure, shortened: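 ADP-Glo luminescence read-out of ADP formed by 1.25 nM PFK from 0.1 mM ATP and 0.5 mM F6P (TEA pH 8.0, 45 min, RT). Compounds titrated; activity normalized to no-enzyme and full-enzyme controls.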

[2] = qHTS profiling for inhibitors of Plasmodium falciparum proliferation (AID 504749); note: potency is the fitted concentration of half-maximal effect;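 for activity, negative = inhibition: 0% = DMSO vehicle and full inhibition = artemisinin control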; for all read-outs here: nearly all actives have a fitted effect of over 60% in size; details: P. falciparum in erythrocytes, SYBR Green DNA, 72 h; for activity, negative = inhibition: at 28.7 µM (top of the series)
Procedure, shortened: (§1)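 SYBR Green fluorescence of parasite DNA, read after lysis and overnight dark incubation, measured growth over 72 h in erythrocyte culture at 0.3% parasitemia and 2.5% hematocrit. Data normalised to DMSO and 0.29 uM artemisinin, with plate-drift correction.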

AA1029 = assay: as above; details: P. falciparum in erythrocytes, SYBR Green DNA, 72 h; series mostly up to 28.7 µM
Procedure, shortened: as §1

CP192 = assay: as above; details: P. falciparum in erythrocytes, SYBR Green DNA, 72 h; series mostly up to 28.7 µM
Procedure, shortened: as §1

CP238 = assay: as above; details: P. falciparum in erythrocytes, SYBR Green DNA, 72 h; series mostly up to 28.7 µM
Procedure, shortened: as §1

CP286 = assay: as above; details: P. falciparum in erythrocytes, SYBR Green DNA, 72 h; series mostly up to 28.7 µM
Procedure, shortened: as §1

FAB9 = assay: as above; details: P. falciparum in erythrocytes, SYBR Green DNA, 72 h; series mostly up to 28.7 µM
Procedure, shortened: as §1

N140 = assay: as above; details: P. falciparum in erythrocytes, SYBR Green DNA, 72 h; series mostly up to 28.7 µM
Procedure, shortened: as §1

AS120 = assay: as above; details: P. falciparum in erythrocytes, SYBR Green DNA, 72 h; series mostly up to 28.7 µM
Procedure, shortened: as §1

ATS189 = assay: as above; details: P. falciparum in erythrocytes, SYBR Green DNA, 72 h; series mostly up to 28.7 µM
Procedure, shortened: as §1

CP185 = assay: as above; details: P. falciparum in erythrocytes, SYBR Green DNA, 72 h; series mostly up to 28.7 µM
Procedure, shortened: as §1

CP211 = assay: as above; details: P. falciparum in erythrocytes, SYBR Green DNA, 72 h; series mostly up to 28.7 µM
Procedure, shortened: as §1

CP217 = assay: as above; details: P. falciparum in erythrocytes, SYBR Green DNA, 72 h; series mostly up to 28.7 µM
Procedure, shortened: as §1

CP252 = assay: as above; details: P. falciparum in erythrocytes, SYBR Green DNA, 72 h; series mostly up to 28.7 µM
Procedure, shortened: as §1

CP265 = assay: as above; details: P. falciparum in erythrocytes, SYBR Green DNA, 72 h; series mostly up to 28.7 µM
Procedure, shortened: as §1

Dd2 = assay: as above; details: P. falciparum in erythrocytes, SYBR Green DNA, 72 h; series mostly up to 28.7 µM
Procedure, shortened: as §1

ECU = assay: as above; details: P. falciparum in erythrocytes, SYBR Green DNA, 72 h; series mostly up to 28.7 µM
Procedure, shortened: as §1

HB3 = assay: as above; details: P. falciparum in erythrocytes, SYBR Green DNA, 72 h; series mostly up to 28.7 µM
Procedure, shortened: as §1

CP191 = assay: as above; details: P. falciparum in erythrocytes, SYBR Green DNA, 72 h; series mostly up to 28.7 µM
Procedure, shortened: as §1

CP262 = assay: as above; details: P. falciparum in erythrocytes, SYBR Green DNA, 72 h; series mostly up to 28.7 µM
Procedure, shortened: as §1

Cc1cc(O)c2c(c1)OC1(C)CCC3C(C)(C)CCCC34COC2C14 (stereo unspecified)
inactive: Potency [1] | activity, negative = inhibition ([2]; parasite line A) -27.8% | Potency (CP192) | Potency (CP238) | Potency (CP286) | Potency (FAB9)
active: Potency (AA1029) 10 µM | Potency (N140) 12.6 µM

C/C(=C(/CCOC(=O)C(C)C)SS/C(CCOC(=O)C(C)C)=C(\C)N(C=O)Cc1cnc(C)nc1N)N(C=O)Cc1cnc(C)nc1N
inactive: Potency [1] | activity, negative = inhibition ([2]; parasite line B) -17.2% | Potency (AA1029) | Potency (AS120) | Potency (ATS189) | Potency (CP185) | Potency (CP192) | Potency (CP211) | Potency (CP217) | Potency (CP238) | Potency (CP252) | Potency (CP265) | Potency (CP286) | Potency (Dd2) | Potency (ECU) | Potency (FAB9) | Potency (HB3) | Potency (N140)

Cc1cnc(NC(=O)C2C(=O)c3ccccc3S(=O)(=O)N2C)s1 (stereo unspecified)
inactive: Potency [1] | activity, negative = inhibition ([2]; parasite line A) -14.2% | Potency (AA1029) | Potency (AS120) | Potency (ATS189) | Potency (CP185) | Potency (CP191) | Potency (CP192) | Potency (CP211) | Potency (CP217) | Potency (CP238) | Potency (CP252) | Potency (CP262) | Potency (CP265) | Potency (CP286) | Potency (Dd2) | Potency (ECU) | Potency (FAB9) | Potency (HB3) | Potency (N140)

CCOc1ccccc1O[C@@H](c1ccccc1)[C@@H]1CNCCO1
active: Potency (AA1029) 5.62 µM | Potency (AS120) 11.2 µM | Potency (Dd2) 0.0794 µM | Potency (ECU) 7.94 µM
inactive: Potency [1] | activity, negative = inhibition ([2]; parasite line A) -12.8% | Potency (CP185) | Potency (CP192) | Potency (CP211) | Potency (CP262) | Potency (FAB9) | Potency (HB3)

O=C(O)C[CH2][Ge](=[O])[O][Ge](=[O])[CH2]CC(=O)O
inactive: Potency [1] | activity, negative = inhibition ([2]; parasite line A) 10.2% | Potency (AA1029) | Potency (AS120) | Potency (ATS189) | Potency (CP185) | Potency (CP191) | Potency (CP192) | Potency (CP211) | Potency (CP217) | Potency (CP238) | Potency (CP252) | Potency (CP262) | Potency (CP265) | Potency (CP286) | Potency (Dd2) | Potency (ECU) | Potency (FAB9) | Potency (HB3) | Potency (N140)

C=C1CC[C@H](O)C/C1=C/C=C1\CCC[C@]2(C)[C@@H]([C@H](C)CCCC(C)(C)O)CC[C@@H]12
inactive: Potency [1] | Potency (CP192) | Potency (CP211) | Potency (CP262) | Potency (FAB9)
active: Potency ([2]; parasite line B) 11.2 µM | Potency (AA1029) 12.6 µM | Potency (AS120) 10 µM | Potency (Dd2) 12.6 µM | Potency (ECU) 12.6 µM | Potency (N140) 10 µM

C=C1N[C@]2(C(=O)COC(C)=O)[C@@H](C[C@H]3[C@@H]4CCC5=CC(=O)C=C[C@]5(C)[C@H]4[C@@H](O)C[C@@]32C)O1
inactive: Potency [1] | activity, negative = inhibition ([2]; parasite line B) -29.8% | Potency (CP192) | Potency (CP252) | Potency (CP265) | Potency (Dd2) | Potency (ECU) | Potency (FAB9) | Potency (HB3) | Potency (N140)

CNC1CCc2cc(OC)c(OC)c(OC)c2-c2ccc(OC)c(=O)cc21 (stereo unspecified)
inactive: Potency [1] | activity, negative = inhibition ([2]; parasite line A) -5.32% | activity, negative = inhibition ([2]; parasite line B) 0.292% | Potency (AA1029) | Potency (AS120) | Potency (ATS189) | Potency (CP185) | Potency (CP191) | Potency (CP192) | Potency (CP211) | Potency (CP217) | Potency (CP238) | Potency (CP252) | Potency (CP262) | Potency (CP265) | Potency (CP286) | Potency (ECU) | Potency (FAB9) | Potency (HB3) | Potency (N140)

C=C1CC[C@H](O)C/C1=C/C=C1\CCC[C@]2(C)[C@@H]([C@H](C)CC[C@@H](O)C(C)(C)O)CC[C@@H]12
inactive: Potency [1] | Potency (CP192) | Potency (CP211) | Potency (CP262) | Potency (CP286) | Potency (FAB9)
active: Potency (AS120) 10 µM | Potency (ECU) 10 µM | Potency (N140) 8.91 µM

CCC1OC(=O)C[C@H](O)C(C)[C@@H](O[C@@H]2OC(C)C(O)C(N(C)C)C2O)C(CCN2CC(C)CC(C)C2)CC(C)C(=O)/C=C/C(C)=C\[C@@H]1COC1OC(C)C(O)C(OC)C1OC (stereo partly specified)
active: Potency (CP191) 6.31 µM | Potency (CP286) 5.62 µM | Potency (Dd2) 3.98 µM | Potency (N140) 10 µM
inactive: Potency [1] | activity, negative = inhibition ([2]; parasite line A) -29.2% | Potency (FAB9) | Potency (HB3)
